Bioassay records (PubChem BioAssay)
SW480 rereplic: A quantitative high throughput screen for small molecules that induce DNA re-replication in SW480 colon adenocarcinoma cells. SW480 DNA re-replication, Hoechst DNA content imaging, 48 h. Potency, µM (top dose mostly 46.1 µM), for the others: at the highest dose re-replication activation, actives largely listed as activators. 1.8% of 340,000 active; also: % of control where 0% means no effect; nearly all actives have a fitted effect of over 55% in size
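First, 250 cells per well were seeded. Next, compound or vehicle (23 nL) was pinned in, plates sat 48 hr at 37 C. Finally Hoechst was added for 40 min before fluorescence scanning.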
KB-3-1 cytotox: qHTS assay for MDR1-selective chemotherapeutics: Primary screen using the parental adenocarcinoma cell KB-3-1. 1.4% of 400,000 active. Potency, µM (highest dose often 46.1 µM), hits mostly cytotoxic. AID 1347075, 2019. KB-3-1 viability, CellTiter-Glo ATP luminescence, 72 h; also: % is scaled to controls: 0 for no effect and ±100 for the full control effect; nearly all actives have a fitted effect of over 60% in size
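KB-3-1 parental drug-naive adenocarcinoma cells in DMEM/10% FBS, incubated 72 h at 37 C with pin-transferred compounds across a concentration series. Viability by CellTiter-Glo luminescence; concentration-response curves fitted after normalization.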
KB-V1 cytotox: qHTS assay for MDR1-selective chemotherapeutics: Primary screen using the drug-selected MDR subline cells KB-V1 | KB-V1 MDR cells viability, CellTiter-Glo, 72 h | 3.4% of 400,000 active | Potency, µM (highest dose often 46.1 µM), usual class: cytotoxic; also: % is scaled to controls: 0 for no effect and ±100 for the full control effect; nearly all actives have a fitted effect of over 60% in size
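KB-V1, DMEM (no phenol red) + 10% FBS; cpd pin-transferred, titration series; 72 h, 37 degrees C; CellTiter-Glo, luminescence. Data normalized, curve-fit.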
MCF10A rerep: A quantitative high throughput screen for small molecules that induce DNA re-replication in MCF 10a normal breast cells; 2.9% of 350,000 active; AID 624296, 2012; MCF 10A DNA re-replication, Hoechst nuclear intensity, 48 h; Potency, µM (series often up to 46.1 µM), inactives show at the highest dose activity, positive = re-replication, hits mostly activators; also: % of control where 0% means no effect; nearly all actives have a fitted effect of over 50% in size
ELG1 DNA repair: qHTS screen for small molecules that inhibit ELG1-dependent DNA repair in human embryonic kidney (HEK293T) cells expressing luciferase-tagged ELG1; 2.3% of 330,000 active; Potency, µM (top dose mostly 46.1 µM), inactives show at the top dose activity change, negative = inhibition, hits mostly inhibitors; AID 504467, 2011; HEK293T ELG1-luciferase reporter, luminescence, 16 h; DNA damage induced by 5-fluorouridine; also: % is scaled to controls: 0 for no effect and ±100 for the full control effect; nearly all actives have a fitted effect of over 55% in size
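HEK293T cells expressing luciferase-tagged ELG1 (2,000/well) received 5-Fluorouridine plus compound or DMSO for 16 hr at 37 °C. Luciferase was read by ONE-Glo luminescence after 30 min at room temperature.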
An asterisk follows results filed as active; i = inactive; ? = inconclusive; / = not tested or not shown; [ ] = remark or other dose. Rows were chosen to be rich in hits. Some 8.2% of all compounds tested hit in one or more screens of this group. Calls follow the shape of the dose curve; as a rule, active = well fitted curve in the direction sought with a large enough effect; inconclusive = small, poorly fitted or top-dose-only effect, or another doubt; inactive = no such curve, though single readings can be large; an effect the other way counts as inactive or inconclusive. Potency is read from the fitted curve at half-maximal effect.

SMILES | SW480 rereplic | KB-3-1 cytotox | KB-V1 cytotox | MCF10A rerep | ELG1 DNA repair
CS(=O)(=O)N1N=C(c2ccccc2)CC1c1ccc2nccnc2c1 (centres undefined) | -1.3% | i | 20.6µM* | ? | 13.3%
Cc1cccc(C(=O)NCc2nnc(SCC(=O)NC(C)c3ccccc3)n2C)c1 (centres undefined) | 18.4µM* | i | i | -3.9% | -17.9%
c1ccc(-c2c[n+]3c(n2-c2ccccc2)CCC3)cc1 | 2.4% | ? | i | 15.4% | ?
CCOC(=O)N/N=C/c1cn(CCCOc2ccc(C)cc2)c2ccccc12 | ? | ? | 20.6µM* | 10.1% | -1.9%
O=C(NCCOc1cccc(Cl)c1Cl)c1cc(-n2cnnc2)ccc1Cl | -6.6% | i | i | 20.0% | 1.1%
Cc1cccc(NC(=S)NCc2cccn2C)c1 | 0.7% | 20.6µM* | i | 0.2% | -21.9%
COc1ccc(C(=O)CSc2nnc(Cc3ccccc3)o2)cc1 | 7.1% | i | i | -8.5% | 5.3%
CCc1ccc(C(=O)c2oc3nc(C)cc(C)c3c2N)cc1 | 16.4µM* | i | 2.59µM* | 7.31µM* | 13.9%
O=C(NC(c1ccc(Cl)cc1)c1ccsc1)C1CCN(CCOc2ccc(Cl)cc2)CC1 (centres undefined) | / | i | i | / | /
CCC1(c2ccc(C)cc2)NC(=O)N(C(C)C(=O)Nc2ccc(N3CCOCC3)cc2)C1=O (centres undefined) | 0.6% | / | / | -6.6% | -15.8%
CCOCCn1c(CN(Cc2ccccc2)Cc2ccccc2)nc2c1c(=O)n(C)c(=O)n2C | 10.8% | ? | i | 1.4% | 18.4µM*
COc1ccccc1CNc1nc(=S)[nH]c2cc(OC)c(OC)cc12 | 3.26µM* | i | i | -2.8% | ?
CCCNC(=O)CN1C(=O)CSc2ccc(S(=O)(=O)N3CCC(C)CC3)cc21 | / | i | i | / | /
COc1ccc(-c2cc(C(F)(F)F)n3nc(C(=O)N4CCN5CCCC5C4)cc3n2)cc1OC (centres undefined) | ? | i | i | 11.6µM* | -7.5%
Cc1cc(NC(=O)/C=C/c2ccc(F)cc2)n(-c2nc3ccccc3[nH]2)n1 | 2.0% | i | i | ? | 18.8%
CCOC(=O)Nc1oc2ccccc2c(=O)c1CN1CCOCC1 | -4.2% | i | i | 16.4µM* | 10.3µM*
COc1ccc(/C=C2\CCC/C(=C\C=N\N(C)C)C2=O)cc1 | -22.0% | i | ? | 8.2µM* | 11.3%
Cc1oc2ncn(CC(C)C)c(=O)c2c1C(=O)N(CCN(C)C)Cc1ccccc1 | / | i | i | / | /
Cc1nc(N)[nH]c(=O)c1CCCNc1ccc(CCC2(CCl)OCCO2)cc1 | -2.1% | i | i | 11.4% | /
COc1ccc(/C=C/C(=O)c2cc(Br)ccc2OC(=O)c2ccco2)cc1OC | ? | i | i | ? | ?
CC(=O)C1=C(C)NC(SCC(=O)Nc2nc3ccccc3s2)=C(C#N)C1c1ccc(Cl)cc1 (centres undefined) | 15.8µM* | ? | ? | 22.2% | ?
O=C(CN(Cc1ccco1)Cc1ccco1)Nc1cc(S(=O)(=O)N2CCCCC2)ccc1Cl | 3.1% | ? | i | 14.4% | 25.9µM*
Cc1ccc(C)c(S(=O)(=O)N2CCCC2CNC(=O)C(=O)NCc2ccccc2)c1 (centres undefined) | 2.7% | i | 8.2µM* | -4.9% | -7.4%
COc1ccc(S(=O)(=O)N2CCCCCC2)cc1C(=O)Nc1ccc(C)cn1 | -78.6% | i | i | -11.8% | -10.6%
CCOc1ccc(OCC)c(NC(=O)C2CCN(c3ncccn3)CC2)c1 | 4.5% | i | 9.2µM* | -3.5% | -12.5%
SMILES | SW480 rereplic | KB-3-1 cytotox | KB-V1 cytotox | MCF10A rerep | ELG1 DNA repair
C=C1c2cccc(C(F)(F)F)c2O[C@H](C(=O)OCC)[C@H]1OC | -29.3% | i | i | -3.8% | 12.3%
CCOC(=O)c1cccc(NC(=O)Nc2c(C)n(C)n(-c3ccccc3)c2=O)c1 | / | i | i | / | /
CC(=O)Nc1ccc(S(=O)(=O)NN=c2sc3ccccc3n2C)cc1N | / | i | i | / | /
Nc1c(Cl)ncnc1NCCc1ccc(O)cc1 | ? | ? | ? | 1.2% | 10.3µM*
O=c1cc(-c2ccc(F)cc2)oc2ccccc12 | -1.6% | ? | 13µM* | 10.7% | /
COc1ccc(CCNC(=O)c2cc(-c3ccccc3OC)on2)cc1OC | 1.6% | i | ? | 3.7% | 16.4µM*
Cc1ccc(Nc2nc(N)nc(-c3oc4ccccc4c3C)n2)cc1 | ? | 0.184µM* | ? | ? | ?
CCOC(=O)c1ccc(N2CCOCC2)c(NC(=O)c2nccnc2C(=O)O)c1 | ? | i | ? | -1.2% | 2.6%
Cc1cccn2c(=O)nc(SCC(=O)NC3CCCC3)nc12 | 18.4µM* | i | i | -0.4% | 10.9%
CN1CCCC(CC2c3ccccc3Sc3ccccc32)C1 (centres undefined) | -11.0% | i | 18.4µM* | -29.2% | 20.0%
CCn1c(N2CCN(S(=O)(=O)c3ccccc3C(F)(F)F)CC2)nc2ccccc21 | 10.5% | i | 18.4µM* | ? | ?
COC(=O)[C@]12CCCCC=C1N(CCC1=CCCCC1)C(=O)[C@H](CC(=O)NCc1cccs1)C2 | / | ? | i | / | /
CC1(C)CC(=O)C(C(C2=C(O)CC(C)(C)CC2=O)c2ccc([N+](=O)[O-])cc2)C(=O)C1 (centres undefined) | 1.0% | i | ? | -2.6% | 5.3%
CC(=O)N1CCN(c2nnc(-c3ccc(C)cc3)c3ccccc23)CC1 | -8.3% | i | ? | 9.4% | -7.8%
CCOc1cccc(-c2nn(-c3ccccc3)cc2/C=C(/C#N)C(=O)NCCCn2ccnc2)c1 | ? | i | ? | 20.6µM* | ?
Cc1sc(NC(=O)c2ccco2)c(CN2CCN(c3ccccn3)CC2)c1C | 10.5% | 20.6µM* | ? | ? | ?
CCCN(CC(=O)Nc1ccccc1C)C(=O)CCCNC(=O)c1ccc(Cl)cc1 | -5.2% | i | ? | 0.0% | 14.5%
COc1ccc(NC(=O)N(Cc2cccs2)Cc2cc3cc4c(cc3[nH]c2=O)OCO4)cc1 | -2.4% | / | / | 3.1% | 20.6µM*
